The source made the active and inactive calls. The calls were made as follows: active = hit-call score of the fitted dose curve at least 0.9, where 1 is the maximum; inactive = score below 0.9.
Assay: CCTE_Mundy_HCI_Cortical_NOG_NeuriteLength: CCTE's Neurite Outgrowth Assay in rat cortical cells for Neurite Length, Mundy Lab (AID 2284213);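 as to AC50: neurites imaged about 48 to 50 h after chemical exposure began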
Description: CCTE_Mundy_HCI_Cortical_NOG is a multiplexed, cell-based-readout assay that uses rat primary cortical cells with measurements taken at 50.33 hours after chemical dosing in a microplate: 96-well plate.CCTE_Mundy_HCI_Cortical_NOG_NeuriteLength is one of four components of the CCTE_Mundy_HCI_Cortical_NOG assay. It measures neurite outgrowth related to the neurite length using High Content Imaging of fluorescently labelled markers.[…] Using a type of morphology reporter, loss -of-signal activity can be used to understand developmental effects.
Exposure starts 2 hours post-plating by adding 10 ul of the working solution to 90 ul of media in the wells for a 1/10 dilution. Forty-eight hours after chemical treatment cells are fixed by direct addition of 100 ul of warm (37C) Dulbecco's phosphate buffered saline (DPBS) fixative solution containing 8% paraformaldehyde, 8% sucrose, and 0.1% of 3 mg/ml Hoechst 33342 into each well. Primary antibodies are prepared by dilution in Immunocytochemical Staining Buffer (ISB), 10X Dulbecco's PBS, 0.1% Saponin, 5% Bovine Serum Albumin, 0.5% NaN3 (Sodium Azide) and betaIII-tubulin (rabbit anti-betaIII-tubulin, 1:800) followed by Alexa Fluor-488 secondary (1:500) to label neuronal cell bodies and neurites. A Cellomics ArrayScan VTi HCS Reader is used for automated image acquisition and analysis of neurite outgrowth.

outcome, inactive:
CC(C)c1nn(C(=O)NC(C)(C)C)c(=O)n1N
C[C@@H]1CCO[C@H]2Cn3cc(C(=O)NCc4ccc(F)cc4F)c(=O)c(O)c3C(=O)N12
CC(=O)N[C@@H](CC(=O)O)C(=O)O
CN(C)CCCn1cc(C2=C(c3c[nH]c4ccccc34)C(=O)NC2=O)c2ccccc21
F
CCc1ccccc1
Cc1[nH]n(C)c(=O)c1C(=O)c1ccc(C(F)(F)F)cc1S(C)(=O)=O
C[C@@H]1CC[C@@H](C(C)(C)O)[C@H](O)C1
[Li+]
CCCCCC(C)(CC)C(=O)NC (stereo not given)
CCCCCC=C(C)C(CC)CCO (stereo not given)
CCN(CC)CCCC(C)Nc1nc(C)cc(Nc2ccc3nc(C)cc(N)c3c2)n1 (stereo not given)
CC(C)O

AC50, active:
CC(CNC(=S)[S-])NC(=S)[S-].[Zn+2] (stereo not given) 27.6 µM
BrC1CC(Br)CC(Br)CC(Br)CC(Br)CC(Br)C1 (stereo not given) 8.28 µM

From PubChem BioAssay (EPA / NIEHS)
